According to PubChem BioAssay (NCATS):
Inconclusive results are not listed. Calls of active or inactive are those of the source. The call rests on the fitted dose curve; in most records, active means well fitted curve in the direction sought with a large enough effect; inconclusive means small, poorly fitted or top-dose-only effect, or effect the other way, or another doubt; inactive means no such curve, though single readings can be large or run the other way.

Assay: Cytotoxicity qHTS for assessment of Hepg2 cells membrane integrity screened against the NCATS CANVASS Library (AID 1347387)
Settings: HepG2 LDH release (CytoTox-ONE) fluorescence, 5 h; series mostly up to 46.1 µM
From the text: Natural products and their derivatives continue to be wellsprings of nascent therapeutic potential. However, many laboratories have limited resources for biological evaluation, leaving their previously isolated or synthesized compounds largely or completely untested. To address this issue, the Canvass library of natural products was assembled (https://tripod.nih.gov/canvass), in collaboration with academic and industry researchers, for quantitative high-throughput screening (qHTS) across a diverse set of cell-based and biochemical assays. The pure (>85% purity by liquid chromatography/mass spectrometry [LC/MS]) Canvass library of 346 natural products were submitted by 45 academic laboratories and companies around the world. We collected pure natural products to circumvent deconvolution and structure elucidation due to time and resource limitations. The library was formatted into 1536-well plates and evaluated in 50 qHTS (in an 11-pnt concentration series) bioassays with broad scope of disease-relevant mechanisms. The resulting data set from 50 different assays was then systematically analyzed to identify overall trends and specific natural products with interesting biological activities. Reported herein are the results of each individual qHTS and their corresponding assay protocol. The membrane integrity assay is a fluorometric method for estimating the number of nonviable cells. The assay measures the release of lactate dehydrogenase (LDH) from cells with a damaged cellular membrane. The amount of fluorescence is proportional to the number of lysed cells. National Center for Advancing Translational Sciences (NCATS), Rockville, MD National Institute of Health (NIH), Bethesda, Maryland
Membrane Integrity-screen protocol: 1. In black solid-bottom 1536 well plates, 5 uL of HepG2 cell suspension was dispensed using the Multidrop Combi (Thermo Fisher Scientific) at a final concentration of 2000 cells / well (columns 2-48). 2. The assay plates were incubated overnight at 37C, 5% CO2 to allow the cells to acclimate and attach. 3. 23 nL of compounds (in DMSO), vehicle control (DMSO) or control compound were pin transferred into the assay plates using the Kalypsis pin tool (Wako USA) equipped with a 1536 well pin heads, resulting in final concentration of 0.59 nM - 46 uM. 4. The assay plates were further incubated for 5 hr at 37C, 5% CO2. 5. 5 uL of CytoTox-ONE Membrane Integrity Assay reagent was added to the plates using the BioRAPTR dispenser followed by a 10 min room temperature incubation. 6. The fluorescence signal was measured using the EnVision plate reader (PerkinElmer) using a 560 nm excitation and 590 nm emission filters.

Question: Which outcome does the source give for `C/C=C(/C)c1cc(O)c(C)c2c1Oc1cc(O)cc(C)c1C(=O)O2` here?
Answer: inactive

Question: For `C[C@@]1(CCC(=O)Nc2c(O)ccc(C(=O)O)c2O)C(=O)C=C[C@]23C[C@H]4C[C@H](O[C@@]4(C)C2)C31` (stereo not given in full), which outcome is on record?
Answer: inactive

Question: With `Cc1occ2c1C(=O)c1c(cc(O)c(O)c1O)C2=O` as the compound, how does the outcome read?
Answer: inactive

Question: For `COC(=O)C1=C[C@]23C[C@@H](C)CC[C@@H]2[C@@]2(C)CC[C@@H](C(C)C)[C@@](O)(O3)[C@@H]12`, which outcome is on record?
Answer: inactive

Question: Which outcome does the source give for `O=Cc1ccc2n1C[C@]1(OC2)O[C@H](CO)[C@@H](O)[C@@H]1O` here?
Answer: inactive

Question: With `C[n+]1cc2cc(C(N)=O)[nH]c3c(=N)c(Cl)c(N)c1c23` as the compound, how does the outcome read?
Answer: inactive

Question: For `CC1=C(C)C(=O)OC(C(C)C2(O)CCC3C4C5OC5C5(O)CC=CC(=O)C5(C)C4CCC32C)C1` (stereo not given), which outcome is on record?
Answer: inactive

Question: Which outcome does the source give for `COC12OC1(C13OC1(OC)C(=O)c1cc4cc(C)oc(=O)c4c(O)c1C3O)C(O)c1c(cc3cc(C)oc(=O)c3c1O)C2=O` (stereo not given) here?
Answer: inactive

Question: With `O=C1CC(c2ccc(O)cc2)Oc2cc(O)cc(O)c21` (stereo not given) as the compound, how does the outcome read?
Answer: inactive

Question: For `C[C@]12CCC[C@](C)(C(=O)O)[C@@H]1CC[C@@]1(C)c3cocc3CC[C@H]21`, which outcome is on record?
Answer: inactive

Question: For `CC(C)=CC[C@H]1C[C@@]2(CC=C(C)C)C(=O)[C@](CC=C(C)C)(C(=O)C(C(=O)c3ccccc3)=C2O)C1(C)C`, which outcome is on record?
Answer: inactive

Question: For `CN1CC[C@@]2([C@@]34CCN(C)[C@@H]3Nc3ccccc34)c3ccccc3N[C@@H]12`, which outcome is on record?
Answer: inactive

Question: With `COc1ccc2[nH]c3c(c2c1)CCN1C[C@H]2C[C@@H](OC(=O)c4cc(OC)c(OC)c(OC)c4)[C@H](OC)[C@@H](OC)[C@H]2C[C@H]31` as the compound, how does the outcome read?
Answer: inactive

Question: Which outcome does the source give for `Oc1ccc(C2Oc3cc(O)c4c(c3[C@@H]2c2cc(O)cc(O)c2)[C@H]2C(c3ccc(O)cc3)c3c(O)cc5c(c3[C@H]2C4c2ccc(O)cc2)[C@H](c2cc(O)cc(O)c2)C(c2ccc(O)cc2)O5)cc1` (stereo not given in full) here?
Answer: inactive

Question: For `CC(C)=CCC/C(C)=C/Cc1cc([C@@H]2CC(=O)c3c(cc(O)c(CC=C(C)C)c3O)O2)ccc1O`, which outcome is on record?
Answer: inactive

Question: With `C/C(=C\[C@H](C)C(=O)CCCC1CC(=O)NC(=O)C1)[C@@H]1OC(=O)/C=C/CC/C=C/[C@H](O)[C@@H](O)[C@@H]1C` as the compound, how does the outcome read?
Answer: inactive

Question: Which outcome does the source give for `COc1ccc([C@@H]2c3cc4c(cc3C(=O)[C@H](C)C2C)OCO4)cc1OC` (stereo not given in full) here?
Answer: inactive

Question: Which outcome does the source give for `COC1C(C)OC(OCC23C[C@@H]4[C@H](C)CC[C@H]4C4(C=O)CC2C=C(C(C)C)C34C(=O)O)[C@@H](O)[C@H]1O` (stereo not given in full) here?
Answer: inactive

Question: For `C[C@H](CCC(O)C(C)(O)CO)[C@@]1(O)CC[C@@]2(C)C3=C(CC[C@@]21C)[C@@]1(C)CCC(OC(=O)CCC(=O)O)C(C)(C)[C@@H]1CC3` (stereo not given in full), which outcome is on record?
Answer: inactive

Question: With `O=C1CC(c2ccc(O)cc2)Oc2ccccc21` (stereo not given) as the compound, how does the outcome read?
Answer: inactive

Question: With `COc1c(O)cc2c(c1O)C(=O)c1c(coc1C)C2=O` as the compound, how does the outcome read?
Answer: inactive

Question: Which outcome does the source give for `Cc1cc(C)c(O)c(C(=O)CC2CC(=O)NC(=O)C2)c1` here?
Answer: inactive

Question: With `C/C(=C\[C@H](C)C(=O)C[C@H](O)CC1CC(=O)NC(=O)C1)[C@@H]1OC(=O)CCCC/C=C/[C@@H](O)C[C@@H]1C` as the compound, how does the outcome read?
Answer: inactive

Question: With `COC(=O)[C@]1([C@H]2CCC(=O)O2)CC(=O)c2c(O)cc(C)cc2O1` as the compound, how does the outcome read?
Answer: inactive

Question: Which outcome does the source give for `CN1CC[C@]23c4ccccc4N[C@H]1[C@]21CCN(C)[C@H]3Nc2ccccc21` here?
Answer: inactive

Question: With `O=C1CC2OCC=C3CN4C5CC3C2[C@@H]2N1c1ccccc1[C@]52C[C@@H]4C1=C[C@H]2C3CC4N(CC[C@@]45c4ccccc4N(C1=O)[C@@H]25)C/C3=C/CO` (stereo not given in full) as the compound, how does the outcome read?
Answer: inactive

Question: With `CN1CC[C@@]23c4ccccc4N[C@@H]1[C@@]21CCN(C)[C@@H]3Nc2ccccc21` as the compound, how does the outcome read?
Answer: inactive

Question: For `CC(C)[C@@H]1CC(=O)c2coc3c2[C@H]1C[C@@H](C)C3=O`, which outcome is on record?
Answer: inactive

Question: With `CC1=C[C@H]2[C@H]3C(=O)C(c4ccc(O)cc4)=C[C@@]3(c3ccc(O)cc3)[C@@H]1C(=O)[C@]2(C)O` as the compound, how does the outcome read?
Answer: inactive

Question: For `C=C[C@](Cl)(CBr)CCC=C(C)C`, which outcome is on record?
Answer: inactive

Question: With `C/C(=C\CC[C@@H](C)[C@H]1CC[C@]2(C)C3=CCC4C(C)(C)[C@@H](O)C[C@@H](O)[C@]4(C)C3[C@H](O)C[C@@]12C)CO` (stereo not given in full) as the compound, how does the outcome read?
Answer: inactive

Question: Which outcome does the source give for `O=Cc1ccc2n1C[C@]1(C[C@H](O)[C@@H](CO)O1)OC2` here?
Answer: inactive

Question: Which outcome does the source give for `CN1CCc2cc3c(c4c2C1(C)C(=O)c1cc(O)ccc1-4)OCO3` (stereo not given) here?
Answer: inactive

Question: For `CC(=O)Oc1cc2c(c(OC(C)=O)c1C1CCc3cc(Cl)c(Cl)n31)C(=O)n1c-2cc(Cl)c1Cl` (stereo not given), which outcome is on record?
Answer: inactive

Question: With `COC(=O)[C@@]1(C)CCC[C@]2(C)c3cc(OC)ccc3CC[C@@H]12` as the compound, how does the outcome read?
Answer: inactive

Question: For `C[C@@]12CCC[C@@](C)(C(=O)O)[C@H]1C[C@@H](O)[C@@]13C[C@@H](CC[C@@H]21)[C@](C)(O)C3`, which outcome is on record?
Answer: inactive

Question: Which outcome does the source give for `O=C1OC(CCO)c2cccc(O)c21` (stereo not given) here?
Answer: inactive

Question: With `CC(C)=CCCC(C)(O)[C@H]1CC=C(C)C(O)C1` (stereo not given in full) as the compound, how does the outcome read?
Answer: inactive

Question: Which outcome does the source give for `CC[C@@H]1[C@H](C)[C@H](c2cc(OC)c(OC)cc2OC)[C@@H](C)[C@H](c2cc(OC)c(OC)cc2OC)[C@]12C=C(OC)C(=O)C=C2OC` here?
Answer: inactive

Question: Which outcome does the source give for `COc1cc2c(cc1OC)[C@@H](c1ccc3c(c1)OCO3)C(C)[C@@H](C)C2=O` (stereo not given in full) here?
Answer: inactive
